Records with an inconclusive call do not appear. A call without a number means that no potency is given here. Unmarked numbers belong to inactive results. Active and inactive are the calls of the source. The call rests on the fitted dose curve; in most records, active means well fitted inhibition curve with a large enough effect; inconclusive means small, poorly fitted or top-dose-only effect; inactive means no such curve, though single readings can be large or run the other way. Numbered stars: 1 amine (or outer) side, 2 acyl side, 3 side chain; on linkers, the order of the positions; unused ones are H or OH. Bridge positions count the residues as written; N and C are the ends. Square brackets hold non-standard residues; d marks the D form. Peptide text beside a SMILES is read from it. I, II: the chains in the order shown. * marks the point of attachment. ξ: configuration not given here. Actinocin(9to1) = Cc1c2oc3c(C)ccc(C(=O)[*:1])c3nc-2c(C(=O)[*:2])c(N)c1=O; ξNMeV = CNC(C(=O)O)C(C)C; Cbz = O=C(OCc1ccccc1)*; Nva = CCC[CH](N)C(=O)O; ξV = CC(C)C(N)C(=O)O; Sar = CNCC(=O)O

In the experiment the test system is zebrafish Abcb4 (ABCB1 homolog). The experiment in a line: qHTS for characterization and localization of zebrafish homologs of the human ABCB1 multidrug transporter: ABCB4 transfected cells. Conditions: CellTiter-Glo viability luminescence, 72 h; series mostly up to 46.1 µM. From the text: The zebrafish has emerged as a potential model to study the blood-brain barrier (BBB) given its similarities with mammalian systems. However, little information has been available with regard to homologous ATP-binding cassette transporters expressed at the zebrafish BBB. Two transporters that are highly expressed at the human BBB are P-glycoprotein (P-gp, encoded by the ABCB1 gene) and ABCG2 (encoded by the ABCG2 gene). In this study, we focus on characterization of P-gp homologs in the zebrafish, which has two genes that are homologous to human ABCB1 - abcb4 and abcb5. We generated stably-transfected cell lines to determine their substrate specificities. […] Zebrafish abcb4 also colocalized with claudin 5 expression in brain endothelial cells.
A high-throughput screen was performed as previously described on empty vector transfected cells, P-gp-overexpressing MDR-19 cells and cells transfected with full-length zebrafish abcb4 (ZF Abcb4) or abcb5 (ZF Abcb5). Briefly, cells were plated into 1536-well plates at a density of 500 cells/well in 5 uL media. P-gp substrate compounds (approximately 90) selected from our previous study were then added at varying concentrations using a 1536-head pin tool (Kalypsis, San Diego, CA) and plates were incubated at 37C in 5% CO2 for 72 h. CellTiter-Glo reagent (Promega) was dispensed into the wells, incubated for 5 min and luminescence was read on a ViewLux instrument (Perkin-Elmer).
Cytotoxic compounds were defined as those that yielded a curve class of -1.1, -1.2, -2.1, -2.2, -2.3, or -2.4, a maximum response of >50% and an AC50 of < 10 uM. All compounds from screening analysis were tested in Vector (empty vector control), MDR-19 (P-gp overexpressing), zebrafish abcb4 (ZF Abcb4) and abcb5 (ZF Abcb5) expression cell lines.
1. Tobie D Lee, Olivia W Lee, Kyle R Brimacombe, Lu Chen, Rajarshi Guha, Sabrina Lusvarghi, Bethilehem G Tebase, Carleen Klumpp-Thomas, Robert W Robey, Suresh V Ambudkar, Min Shen, Michael M Gottesman, Matthew D Hall. A High-Throughput Screen of a Library of Therapeutics Identifies Cytotoxic Substrates of P-glycoprotein. Mol Pharmacol. 2019, Nov;96(5):629-640.
`C=C1CO[C@@]2(O[C@H]3CC4C5CC=C6C[C@@H](O)C[C@@H](O[C@@H]7OC[C@H](O)[C@H](O[C@@H]8OC[C@@H](O)[C@H](O)[C@H]8O)[C@H]7O[C@@H]7O[C@@H](C)[C@H](OC(C)=O)[C@@H](OC(C)=O)[C@H]7OC(C)=O)[C@]6(C)C5CC[C@]4(C)[C@@H]3[C@@H]2C)[C@@H](O)[C@H]1OC1OC(C)C(O)C(O)C1O` (stereo not given in full): the activity change, negative = inhibition was 4.44% [at 8.96 µM]. Turning to `CCn1c(-c2nonc2N)nc2c(C#CC(C)(C)O)ncc(OC[C@H]3CCCNC3)c21`, the Potency entry is “inactive”. `CCC(C)C(=O)OC1CC(O)C23C4OCC5(C(O)CC2C1(C)C(O)O4)C3C(=O)C(O)C1(C)C(O)(c2ccoc2)CC2OC251` (stereo not given): the Potency entry is “inactive”.

For `CCN(CCCO)CCCOc1ccc2c(Nc3cc(CC(=O)Nc4cccc(F)c4)[nH]n3)ncnc2c1`, the Potency entry is “inactive”.

Consider `Cc1cc(Nc2cc(N3CCN(C)CC3)nc(Sc3ccc(NC(=O)C4CC4)cc3)n2)n[nH]1`, for which the Potency entry is “inactive”. As for `C[C@@H]1O[C@@H](O[C@H]2[C@@H](OC(=O)[C@]34CCC(C)(C)CC3C3=CCC5[C@@]6(C)C[C@H](O)[C@H](O[C@@H]7O[C@H](CO)[C@@H](O)[C@H](O)[C@H]7O[C@@H]7OC[C@@H](O)[C@H](O)[C@H]7O)[C@@](C)(C(=O)O)C6CC[C@@]5(C)[C@]3(C)CC4)OC[C@H](O)[C@@H]2O)[C@H](O)[C@H](O)[C@H]1O[C@@H]1OC[C@@H](O)[C@H](O)[C@H]1O` (stereo not given in full), the activity change, negative = inhibition was -5.3% [at 8.96 µM].

For `CCN(CC)Cc1ccc(C(=O)N(CCc2ccccc2OC)[C@@H]2CCNC2)cc1`, the Potency result is “inactive”. As to `CC(NCc1ccc2c(c1)nc(NC(=O)c1ccc(-c3cn[nH]c3)s1)n2CC(C)(C)O)C(C)(C)C` (stereo not given), the Potency is 6.62 µM (active).

Consider `CC1(C)CC[C@]2(C(=O)OC3OC(CO)C(O)C(O)C3O)CC[C@]3(C)C(=CCC4[C@@]5(C)CC[C@H](OC6OC(C(=O)O)C(O)C(O)C6O)C(CO)(CO)C5CC[C@]43C)[C@@H]2C1` (stereo not given in full), for which the Potency entry was “inactive”. Regarding `Cc1ccc(C(=O)N(CCCN)C(c2nc3cc(Cl)ccc3c(=O)n2Cc2ccccc2)C(C)C)cc1` (stereo not given), the Potency was 20.9 µM (active).

Regarding `Cc1nc(Nc2n[nH]c3c2CN(C(=O)N[C@H](CN(C)C)c2ccccc2)C3(C)C)c2sccc2n1`, the Potency entry was “inactive”. Take `COCCn1c2c([n+](Cc3cnccn3)c1C)C(=O)c1ccccc1C2=O`: the Potency result is “inactive”. Same read-out and setting: as for `CCN1CCN(Cc2ccc(NC(=O)Nc3ccc(Oc4cc(NC)ncn4)cc3)cc2C(F)(F)F)CC1`, the entry is “inactive”; as for `C#CCN(Cc1cc2c(=O)n(C)c(CN3CCN(C)CC3)nc2cc1Cl)c1ccc(C(=O)NCc2cccnc2)cc1`, “inactive”; as for `CC1(C)CC(NC(=O)C(=O)Nc2ccc(Br)cc2)CC(C)(C)N1`, “inactive”. For the molecule `CN(C)C1CCN(C(=O)c2ccc(NC(=O)Nc3nc(N4CCOCC4)nc(N4CCOCC4)n3)cc2)CC1`, the Potency entry was “inactive”. Consider `Cc1ccc(C(=O)N(CCCN)[C@@H](c2oc3cc(Cl)ccc3c(=O)c2Cc2ccccc2)C(C)C)cc1`, for which the Potency is 20.9 µM (active). Regarding `N=C(N)c1ccc(OCCCCCOc2ccc(C(=N)N)cc2)cc1`, the Potency result was “inactive”. Same read-out and setting: as for `CCCC(C=O)NC(=O)C(CC(C)C)NC(=O)C(CC(C)C)NC(=O)OCc1ccccc1` (stereo not drawn) (Cbz-Leu-Leu-[Nva]-aldehyde; configuration not given here), the figure is 3.72 µM (active); as for `CC(=O)C1(O)Cc2c(O)c3c(c(O)c2C(OC2CC(N)C(O)C(C)O2)C1)C(=O)c1c(O)cccc1C3=O` (stereo not given), 0.526 µM (active); as for `CN(C)c1ccc(C(=C2C=CC(=[N+](C)C)C=C2)c2ccc(N(C)C)cc2)cc1`, 13.2 µM (active). `COC(C(=O)N1Cc2[nH]nc(NC(=O)c3ccc(N4CCN(C)CC4)cc3)c2C1)c1ccccc1` (stereo not given): the Potency entry was “inactive”.

Take `CCS(=O)(=O)c1cccc(-c2cc(C(=O)NC3CCN(C)CC3)c(C)c3[nH]c4ncc(C)cc4c23)c1`: the Potency result is “inactive”. Same read-out and setting: as for `CO[C@H]1/C=C/C=C/C=C/C[C@H](OC(=O)[C@@H](C)NC(=O)C2CCCCC2)[C@H](C)[C@@H](O)/C(C)=C/CCc2cc(O)cc(c2)NC(=O)C1`, the entry is “inactive”.

As for `C[C@@H]1O[C@@H](O[C@H]2[C@H](O)[C@@H](O)[C@H](O[C@H]3[C@H](O[C@H]4CC[C@@]5(C)C(=CC[C@@H]6C5CC[C@]5(C)[C@@H]7[C@H](C[C@@H]65)O[C@]5(CC[C@@](C)(CO[C@@H]6O[C@H](CO)[C@@H](O)[C@H](O)[C@H]6O)O5)[C@H]7C)C4)O[C@H](CO)[C@@H](O)[C@@H]3O)O[C@@H]2CO)[C@H](O)[C@H](O)[C@H]1O` (stereo not given in full), the Potency result was “inactive”. Regarding `CC[n+]1c(-c2ccccc2)c2cc(N)ccc2c2ccc(N)cc21`, the Potency entry was “inactive”. For `Cc1c2oc3c(C)ccc(C(=O)N[C@@H]4C(=O)NC(C(C)C)C(=O)N5CCC[C@H]5C(=O)N(C)CC(=O)N(C)C(C(C)C)C(=O)O[C@@H]4C)c3nc-2c(C(=O)N[C@@H]2C(=O)NC(C(C)C)C(=O)N3CCC[C@H]3C(=O)N(C)CC(=O)N(C)C(C(C)C)C(=O)O[C@@H]2C)c(N)c1=O` (stereo not given in full) (I: T[ξV]P[Sar][ξNMeV] / II: T[ξV]P[Sar][ξNMeV]; ester I:1-I:C, II:1-II:C; linker I:N-II:N via Actinocin(9to1)), the Potency was 0.418 µM (active). Consider `CC(C)C[C@@H](C=O)NC(=O)[C@H](CC(C)C)NC(=O)[C@H](CC(C)C)NC(=O)OCc1ccccc1` (Cbz-Leu-Leu-Leu-aldehyde), for which the Potency is 2.96 µM (active). In the case of `CCc1cccc(CC)c1NC(=O)N1Cc2[nH]nc(NC(=O)c3ccc(N4CCN(C)CC4)cc3)c2C1`, the Potency result is “inactive”.

On to `CN(C)C/C=C/C(=O)Nc1cccc(C(=O)Nc2ccc(Nc3nccc(-c4cccnc4)n3)cc2)c1`, for which the Potency entry was “inactive”.

With `COc1cc2ncn(-c3cc(OCc4ccccc4C(F)(F)F)c(C(N)=O)s3)c2cc1OC`, the Potency is 19.1 µM (active). On the same count and under the same terms, the result for `CC(=O)O[C@@H]1C[C@H](O)[C@@]23CO[C@@H](O)C1(C)[C@@H]2C[C@@H](O)[C@]1(C)[C@@H]3C(=O)[C@H](OC(C)=O)[C@@]2(C)[C@H](c3ccoc3)C[C@H]3O[C@]321` reads 2.96 µM (active).

For `C#Cc1cccc(Nc2ncnc3cc(OC)c(OCCCCCCC(=O)NO)cc23)c1`, the Potency was 13.2 µM (active). The same measure, in the same setting: the result for `C=CCn1c(=O)c2cnc(Nc3ccc(N4CCN(C)CC4)cc3)nc2n1-c1cccc(C(C)(C)O)n1` reads 4.18 µM (active); that for `COc1cc(N2CCC(O)CC2)ccc1Nc1nc(Nc2ccccc2S(=O)(=O)C(C)C)c2[nH]cnc2n1`, “inactive”; that for `COc1ccc(CC2C(=O)NC(C)C(=O)N(C)C3Cc4ccc(cc4)Oc4cc(ccc4OC4OC(CO)C(O)C(O)C4O)CC(C(=O)NC(C)C(=O)NC(C)C(=O)N2C)N(C)C3=O)cc1` (stereo not given), “inactive”. For the molecule `COc1cc2c(NC3CCN(C(C)C)CC3)nc(N3CCCN(C)CC3)nc2cc1OCCOCCN(C)C`, the Potency result is “inactive”. As to `O=C(NC1CC1)c1cccc(-c2ccc3c(NC(=O)C4CC4)n[nH]c3c2)c1`, the Potency entry is “inactive”. Regarding `COc1cc2c(NC3CCN(C(C)C)CC3)nc(N3CCCN(C)CC3)nc2cc1OCCCN1CCCC1`, the Potency result is “inactive”. On to `CC[C@@]1([C@@H]2O[C@@H]([C@H]3O[C@@](O)(CO)[C@H](C)C[C@@H]3C)C[C@@H]2C)CC[C@H]([C@]2(C)CC[C@]3(C[C@H](O)[C@@H](C)[C@@H]([C@@H](C)[C@@H](OC)[C@H](C)C(=O)O)O3)O2)O1`, for which the Potency was 1.05 µM (active).

(Values after PubChem BioAssay AID1508635 (National Center for Advancing Translational Sciences (NCATS), 2021).)
